Reference: ChEMBL document CHEMBL3433997, “St. Jude Leishmania screening dataset” (2016)

Each compound was assayed against Solute carrier family 2, facilitated glucose transporter member 1 (Homo sapiens) (UniProt P11166) (assay: ST_JUDE_LEISH: Cytotoxicity at 2uM final concentration against transgenic Leishmania Mexicana promastigotes LmGLUT1 that are glucose transport deficient and complemented with the human glucose transporter GLUT1. Activity is measured by DNA content using SYBR green in vitro).
Solute carrier family 2, facilitated glucose transporter member 1 (Homo sapiens), sequence (P11166 whole entry): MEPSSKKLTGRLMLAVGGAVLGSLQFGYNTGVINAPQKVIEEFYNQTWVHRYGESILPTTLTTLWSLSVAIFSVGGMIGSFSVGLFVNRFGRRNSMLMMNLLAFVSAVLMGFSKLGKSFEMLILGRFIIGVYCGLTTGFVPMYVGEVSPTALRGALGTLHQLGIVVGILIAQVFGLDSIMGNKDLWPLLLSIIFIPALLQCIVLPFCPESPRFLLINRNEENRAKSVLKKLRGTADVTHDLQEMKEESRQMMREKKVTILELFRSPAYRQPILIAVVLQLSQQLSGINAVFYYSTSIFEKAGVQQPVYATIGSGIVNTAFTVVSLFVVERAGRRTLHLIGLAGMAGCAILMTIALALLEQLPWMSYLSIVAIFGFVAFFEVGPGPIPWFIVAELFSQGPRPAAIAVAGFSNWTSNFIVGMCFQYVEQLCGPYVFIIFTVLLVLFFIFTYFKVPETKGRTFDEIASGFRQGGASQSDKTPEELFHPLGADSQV
Assay type: functional

| SMILES | inhibition [%] |
| --- | --- |
| CN(C)Cc1ccc(-c2cc3ncnc(Nc4ccc(OCc5cccc(F)c5)c(Cl)c4)c3s2)[nH]1 | 3.19 |
| CCn1c(-c2nonc2N)nc2c(-c3cccc(Cl)c3)ncc(OCCCNCCc3c[nH]cn3)c21 | 4.7 |
| CC[C@@H]([C@@H](CC(C)C)C(=O)N[C@@H](CCCCNC(=O)OCc1ccccc1)C(=O)Nc1ccccn1)N(O)C=O | 4.89 |
| Cc1cc(Cl)c(S(=O)(=O)N(C)c2ccccc2)cc1OCC(=O)NC1CCCCC1 | 1.65 |
| CC(O)C(C)(CO)NCc1ccc2c3c(cccc13)-c1ccccc1-2 (centres undefined) | 15.7 |
| CC(Cc1ccc(OCCN2CCN(c3ccc(Cl)cc3)CC2)cc1)NCC(O)c1cccc(C(F)(F)F)c1 (centres undefined) | -2.36 |
| Cc1nc(N)nc(N)c1-c1ccc(Br)cc1 | 9.9 |
| COc1ccccc1CCCN1C(=O)C(c2ccccc2)(c2ccccc2)N=C1N | 4.43 |
| CC(=O)Nc1ccc(Nc2c3ccccc3nc3ccccc23)cc1 | 8.17 |
| CCC(C)NC(=O)Nc1ccc(-c2cccc(-c3nc4ccccc4[nH]3)c2)cc1 (centres undefined) | -0.78 |
| COCCn1ccc2c3c(N)nc(N)nc3ccc21 | 0.38 |
| Fc1ccc2[nH]c(-c3ccc(-c4ccc(CNCCc5ccncc5)cc4)cc3)nc2c1 | 4.9 |
| Cc1cc(NC2CCN(CC3CCCCC3)C2)nc(Nc2ccc(Br)cc2)n1 (centres undefined) | -0.39 |
| COc1cccc(-c2csc(C(=O)NCC3CCN(Cc4ccc(C(C)(C)C)cc4)C3)c2)c1 (centres undefined) | 3.1 |
| Cc1cc(Cl)c(S(=O)(=O)N2CCc3ccccc32)cc1OCC(=O)NC1CCCCC1 | 2.33 |
| COc1ccc(C(=O)CC(=O)c2ccc(OC)cc2OC)c(OC)c1 | 6.03 |
| CC1(C)OC[C@]2(C)[C@@H](CC[C@]3(C)C4=CC(=O)CCC4CC[C@@H]23)O1 (some centres undefined) | 0.57 |
| CC1(C)CC(=O)c2c(O)cc(OCc3ccncc3)cc2O1 | 2.92 |
| CN1CCCN(Cc2ccc(-c3ccc(NC(=O)c4cccc(Cl)c4)cc3)cc2)CC1 | 0.35 |
| COc1ccc(/C=C/C(=O)NCCCCCN2CCC(c3c[nH]c4ccccc34)CC2)cc1O | 12.1 |
| Cc1[nH]c(C)c(-c2ccc(-c3cccc(C(F)(F)F)c3)nc2)c(=O)c1Br | 9.61 |
| c1cc(Cc2ccc(Nc3c4ccccc4nc4ccccc34)cc2)cc(Nc2c3ccccc3nc3ccccc23)c1 | 5.95 |
| CCN(CCCN1CCCCC1)c1cc(C)nc(Nc2ccc(F)c(C(F)(F)F)c2)n1 | -1.41 |
| CC(C)Cc1ccc(N2CCN(CCCCNC(=O)c3ccc(NC(=O)c4cc(C(F)(F)F)cc(C(F)(F)F)c4)cc3)CC2)cc1 | 0.41 |
